Compounds with a hit are over-represented: about 19% of the library has one in this group of screens.
HT1080-NT tox = kills 2HG-producing HT-1080-NT fibrosarcoma cells; HT-1080-NT fibrosarcoma viability, CellTiter-Glo ATP luminescence, 48 h; Potency, µM (series often up to 46.1 µM), usual class: cytotoxic; 360,000 compounds, 1.6% hits;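 further: NT is the 2HG producing partner of a matched IDH1 knockdown line; nearly all actives have a fitted effect of over 55% in size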
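750 cells/well, RPMI + 5% FBS; 2 h settle, compound pin-transfer, 48 h at 37 degrees C. CellTiter-Glo 10 min RT, luminescence. Normalized to DMSO and media-only wells.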
IL-1B inflam inh = blocks inflammasome-driven IL-1 beta release; THP-1 LPS/ATP IL-1B secretion, AlphaLISA, 16 h; hits give low values; activity change, % at 57.5 µM; 360,000 compounds, 4.7% hits; AID 743279; in the data active means activity change below about -50%; inconclusive means mostly about -30% to -49%
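Secreted IL-1B measured by AlphaLISA bead assay after 16 h compound exposure of THP-1 cells; compounds (final up to 57.5 uM) added 1 h before LPS (250 ng/mL) and ATP (1.25 mM) stimulation; lower signal means less secretion.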
HT1080 IDH1KD tx = kills HT-1080 cells with IDH1 knockdown | AID 686971 | 360,000 compounds, 2% hits | Potency, µM (series often up to 46.1 µM), actives largely listed as cytotoxic | HT-1080 IDH1 knockdown viability, ATP luminescence, 48 h
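IDH1KD HT-1080 cells, 750/well, RPMI + 5% FBS; compound pinned after 2 h settling; 48 h, 37 °C; CellTiter-Glo luminescence; % activity normalised to DMSO and no-cell wells; curves fitted, classed by r2 and efficacy.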
TDP1 cell noCPT = qHTS for Inhibitors of human tyrosyl-DNA phosphodiesterase 1 (TDP1): qHTS in cells in absence of CPT. DT40 Tdp1-/- hTDP1 cells, no CPT, ATP luminescence, 48 h. Potency, µM (highest dose often 46.2 µM), actives largely listed as inhibitors. 420,000 compounds, 15% hits. AID 686978, 2013; further: nearly all actives have a fitted effect of over 55% in size
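Stably hTDP1-transfected Tdp1-null chicken DT40 cells were treated with library compounds minus camptothecin and grown for at least 48 hr at 37 °C, after which cellular ATP was quantified by luminescence.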
TDP1 cell CPT = DT40-hTDP1 cell growth loss with CPT; chicken DT40 Tdp1-/-;hTDP1 cells + 20 nM CPT, ATP luminescence, 48 h; Potency, µM (highest dose often 46.2 µM), most hits filed as inhibitors; 420,000 compounds, 12% hits; further: nearly all actives have a fitted effect of over 55% in size
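Chicken DT40 Tdp1-/- cells complemented with human TDP1, 400 cells/well, exposed to compounds plus 20 nM camptothecin for at least 48 h at 37 C; viability read as ATP content by CellTiter-Glo luminescence.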
Of the large screens only hits and unclear results are named; the others gave an inactive call. Unless noted, the call rests on the fitted dose curve; in most records, active means well fitted curve in the direction sought with a large enough effect; inconclusive means small, poorly fitted or top-dose-only effect, or another doubt; inactive means no such curve, though single readings can be large; an effect the other way counts as inactive or inconclusive.

CCc1cc2c(cc3c(=O)n(CC(=O)NC4CCCCC4)nc(CC)n32)s1	none (no result: HT1080-NT tox, IL-1B inflam inh, HT1080 IDH1KD tx)
COc1ccc(C(=O)N2c3ccccc3C(C)(c3ccc(Cl)cc3)CC2(C)C)cc1 (configuration not stated)	TDP1 cell noCPT 16µM, TDP1 cell CPT inconclusive (no result: HT1080-NT tox, IL-1B inflam inh, HT1080 IDH1KD tx)
Cc1cccc(N(Cc2ccccc2)C(=O)c2cccc(S(=O)(=O)N3CC(C)OC(C)C3)c2)c1 (configuration not stated)	HT1080 IDH1KD tx inconclusive, TDP1 cell noCPT 10µM, TDP1 cell CPT 12µM
Cc1ccccc1N1CCN(C2=NC(=O)/C(=C/c3cn[nH]c3-c3ccccc3)S2)CC1	TDP1 cell noCPT inconclusive, TDP1 cell CPT inconclusive
Cc1ccc(C(=O)NCCSc2c(C)[nH]c3ccccc23)cc1[N+](=O)[O-]	HT1080-NT tox inconclusive, TDP1 cell noCPT 21µM, TDP1 cell CPT 10µM
COC(=O)N/N=C/c1cccc(OCCSc2ccc(Cl)cc2)c1	HT1080-NT tox inconclusive, HT1080 IDH1KD tx inconclusive, TDP1 cell noCPT inconclusive, TDP1 cell CPT inconclusive
COc1ccc(Cc2nc3ccc(C(=O)NCCc4ncccc4C)cc3o2)cc1OC	TDP1 cell noCPT 23.1µM, TDP1 cell CPT 20.6µM
COc1ccc(NC(=O)c2c(NCc3cccs3)sc3c2CCCC3)c(OC)c1	TDP1 cell noCPT 16.4µM, TDP1 cell CPT 16.4µM (no result: HT1080-NT tox, IL-1B inflam inh, HT1080 IDH1KD tx)
COc1ccc(NC(=O)c2cc3c(s2)-c2c(C)cccc2OC3)c(OC)c1	TDP1 cell noCPT 23µM, TDP1 cell CPT inconclusive (no result: HT1080-NT tox, IL-1B inflam inh, HT1080 IDH1KD tx)
Cc1cccc2c1-c1sc(C(=O)N3CCN(c4ccc(F)cc4)CC3)cc1CO2	none (no result: HT1080-NT tox, IL-1B inflam inh, HT1080 IDH1KD tx)
O=C(NCC(c1ccco1)N1CCN(c2ccccc2)CC1)C1CCCCC1 (configuration not stated)	TDP1 cell noCPT 23µM, TDP1 cell CPT inconclusive
Cc1c(-c2ccc(OCc3ccccc3)cc2)nc2ccccc2c1C(=O)O	none
c1ccc2c(N3CCCCCC3)nc(-c3ccncc3)nc2c1	IL-1B inflam inh inconclusive, HT1080 IDH1KD tx inconclusive, TDP1 cell noCPT 23µM, TDP1 cell CPT inconclusive
O=Cc1ccc2noc(-c3ccc(Cl)cc3)c2c1	TDP1 cell noCPT 16µM, TDP1 cell CPT inconclusive
COc1ccc(-c2csc3nc(C)nc(N4CCN(C(C)=O)CC4)c23)cc1OC	TDP1 cell noCPT inconclusive
COc1ccc(-c2coc3c(O)c(OC)ccc3c2=O)cc1	TDP1 cell noCPT inconclusive (no result: HT1080-NT tox, IL-1B inflam inh, HT1080 IDH1KD tx)
Cc1ccc(Cc2c(-c3cccc(Br)c3)nc3ccc(Cl)cn23)cc1	TDP1 cell noCPT 18.4µM, TDP1 cell CPT inconclusive
O=C(CCCOc1ccc(Cl)cc1Cl)N/N=C/c1ccccc1	TDP1 cell noCPT inconclusive, TDP1 cell CPT inconclusive
C=C1C(=O)O[C@H]2C1CC[C@@](C)(O)C13C=CC(C)(C21)C1(C3)C(=O)O[C@@H]2C3C(C)=CCC3[C@](C)(O)C[C@H](OC(C)=O)C21 (some centres not stated)	HT1080-NT tox inconclusive, IL-1B inflam inh -94, HT1080 IDH1KD tx inconclusive, TDP1 cell noCPT 16µM, TDP1 cell CPT inconclusive
Cc1cccc2c1-c1sc(C(=O)NCCCN3CCCC(C)C3)cc1CO2 (configuration not stated)	HT1080-NT tox 21µM, HT1080 IDH1KD tx 21µM, TDP1 cell noCPT 21µM, TDP1 cell CPT inconclusive
CN1CCN(S(=O)(=O)c2ccc(F)cc2)CC1	none
C/C=C/c1ccc(OC(C)[C@@H](O)c2ccc(O)c(OC)c2)c(OC)c1 (some centres not stated)	none (no result: HT1080-NT tox, IL-1B inflam inh, HT1080 IDH1KD tx)
O=C(NCCn1cc(SCc2ccccc2F)c2ccccc21)c1cccs1	TDP1 cell noCPT 21µM, TDP1 cell CPT inconclusive (no result: HT1080-NT tox, IL-1B inflam inh, HT1080 IDH1KD tx)

Screening data (PubChem)
